Among all 48,000 compounds or so, about 13,000 (27%) showed an effect of 50% or more. Some of the results follow.

We go through 63 compounds from ChEMBL document CHEMBL3988442, “University of Dundee, Small-Polar-MMV Screening Library” (2021).

The experiment deals with Wolbachia pipientis. The experiment can be described thus: Anti-Wolbachia Cell-Based Screen. Format: functional. Details: scale not given: in the data most compounds retested in dose-response had high values. To be noted: 5 µM.
For `CSCCC1c2nc[nH]c2CCN1Cc1[nH]c2ccc(F)cc2c1C` (stereo not drawn), the “Percent Effect” value is 8.699%.
The figure for `CC(=O)Nc1nc(CN2CCCC2c2cnn(C)c2)cs1` (stereo not drawn) is -2.623%; for `O=C(c1cscn1)N1CCCC(n2cncn2)C1` (stereo not drawn) it is 88.79%; for `Cc1cnn(CC2CCCN2Cc2coc(-c3ccccc3)n2)c1` (stereo not drawn) it is 17.84%.
The figure for `N#Cc1cccc(C(=O)N2CC(c3nc(-c4cccnc4)no3)C2)c1` is 18.62%.
The figure for `CC1c2ncc(Cn3cncn3)n2CCN1C(=O)Cc1cccs1` (stereo not drawn) is -8.694%.
As to `Cc1ccccc1-c1noc(-c2ccc(NCC3COCCO3)nc2)n1` (stereo not drawn), the “Percent Effect” value is reported as 87.55%.
For `c1cncc(COCC2CN(Cc3ccsc3)Cc3ccnn3C2)c1` (stereo not drawn), the “Percent Effect” value is listed as -8.281%.
The figure for `CNC(=O)CN1CCOC(c2cccc(N)n2)C1` (stereo not drawn) is 126.4%; for `OC(CN1CCCc2ccc(F)cc21)Cn1cccn1` (stereo not drawn) it is -5.11%; for `COC1CN(C(=O)C2CC2)CCC(=O)N(C)c2ccccc21` (stereo not drawn) it is 115%.
Turning to `Cc1nc(CN2CCN(C(=O)c3scnc3C)CC2)cs1`, the “Percent Effect” value was 142.4%.
Turning to `CC(C)CCN1CCc2[nH]nc(C(=O)N3CC=CC3)c2C1.O=C(O)C(F)(F)F.O=C(O)C(F)(F)F`, the “Percent Effect” value is on record as -3.7%.
As for `COc1ccc(C2CCCN2c2ccnc(C)c2Cl)c(OC)c1` (stereo not drawn), the “Percent Effect” value is given as -16.05%.
The figure for `CCCC(=O)Nc1ccc2c(c1)C1(CCOCC1)CN2CCOC.O=C(O)C(F)(F)F` is 114.8%; for `CNC(=O)CC1CCN(Cc2nc(-c3cccc(Cl)c3)oc2C)CC1` it is -0.6077%.
On to `O=C(Cn1cc(Cl)cn1)Nc1ccc2c(c1)OCCCO2`, for which the “Percent Effect” value was determined as -3.42%.
For the compound `Cc1ncnc2c1CCN(C(=O)c1ccncc1F)CC2.O=C(O)C(F)(F)F`, the “Percent Effect” value is -20.75%.
The figure for `CCOC(C)C(=O)Nc1cc(S(=O)(=O)NC2CC2)ccc1F` (stereo not drawn) is 0.6608%; for `COc1ncc(Cl)c(NCc2ccc(C(=O)N(C)C)cc2)n1` it is -9.459%; for `CCc1nn(C)c(CC)c1CNC(=O)Nc1cccc([S+](C)[O-])c1` (stereo not drawn) it is 3.217%.
In the case of `CC(C)c1nc(Cn2cncn2)n(-c2ccccn2)n1`, the “Percent Effect” value was -15.87%.
The figure for `COc1ccc(-c2ccnc3c2C(=O)CCC3)cc1` is -3.402%; for `COCCCNC(=O)C1CN(C(=O)c2cnccn2)C1` it is 10.57%.
With `CCN(CC)S(=O)(=O)CC(=O)Nc1ccsc1`, the “Percent Effect” value is recorded as -11.66%.
The figure for `CC(C)=CCN1C[C@H]2CC[C@@H]1CN(C(=O)c1ccc(S(N)(=O)=O)cc1)C2` is -17.62%; for `CCCn1nc(C(=O)N(C)Cc2nnc3n2CCC3)ccc1=O` it is -34.52%; for `O=C(CCc1ccccn1)NC1CCCN(C2Cc3ccccc3C2)C1` (stereo not drawn) it is 4.048%.
The figure for `O=C(O)C(c1ccc2c(c1)OCCO2)N1CCC(N2CCSCC2)CC1` (stereo not drawn) is 114.8%; for `CS(=O)(=O)CCC(=O)NC1CC(c2cccc(Cl)c2)C1` (stereo not drawn) it is -6.793%.
As to `CCc1ccccc1OC1CN(C(=O)c2ccnc(OC)c2)C1`, the “Percent Effect” value is reported as -7.047%.
The figure for `O=C(NCCN1CCC(c2cccs2)CC1)c1ccc(F)cc1Cl` is 122.6%; for `CC1(c2[nH]ncc2C(N)=O)CCN(S(=O)(=O)c2ccccc2)CC1` it is 129%; for `COC(=O)c1ccc(N2CCN(C(=O)CCCc3cn[nH]c3)CC2)cc1` it is -14.7%.
Consider `CC(=O)N1CCN(Cc2ccc(F)cc2)CC2(CC(=O)N(C)C2)C1.O=C(O)C(F)(F)F` (stereo not drawn), for which the “Percent Effect” value worked out at 98.03%.
Turning to `CCOCC(=O)NC(C#N)c1cnn(-c2ccccc2)c1` (stereo not drawn), the “Percent Effect” value was 0.4784%.
Turning to `CN1C(=O)CC[C@]12CC[C@@H](NC(=O)NCc1cccnc1)CC2.O=C(O)C(F)(F)F`, the “Percent Effect” value is on record as 120.2%.
The figure for `CC1CN(C)c2ccccc2CN1C(=O)CSc1ccncc1` (stereo not drawn) is -15.08%.
The figure for `CC(C)CCN1CCN(c2ncnc3nc(N)ccc23)CC1` is 6.537%.
The figure for `Cc1ccc(C(=O)NS(=O)(=O)c2cccc3cnccc23)c(=O)[nH]1` is -6.684%; for `O=C1N[C@@H]2CCN(C(=O)C3CCC3)[C@@H]2C(=O)N1c1ccc(F)cc1` it is 10.21%.
Consider `O=C1NCC2(CCCN(C(=O)c3ccc4c(c3)CCCO4)CC2)O1` (stereo not drawn), for which the “Percent Effect” value worked out at 15.15%.
Consider `CS(=O)(=O)N1CC2(CCCN(CC3CC3)C2)Cc2ccccc21` (stereo not drawn), for which the “Percent Effect” value is listed as 118.5%.
The figure for `COc1ccc(C2(C(=O)N3CC[C@@]4(O)CCNC[C@H]4C3)CCCC2)cc1` is -11.98%; for `COC(=O)c1ccc(N2CCN(Cc3csc(C)n3)CC2)nn1` it is -1.977%.
The figure for `c1cnc(N2CCN(Cc3nnnn3C3CC3)CC2)nc1` is -20.27%; for `CC(C)S(=O)(=O)CC(=O)N1CCCC(n2ccnc2)C1` (stereo not drawn) it is 0.06667%.
For the compound `CCOCC1CN(Cc2ccc3c(c2)OCO3)Cc2nccn2C1` (stereo not drawn), the “Percent Effect” value was determined as 77.74%.
For the compound `CC(c1nc(C2CC2)no1)N1CCN(Cc2cccnc2)CC1` (stereo not drawn), the “Percent Effect” value is reported as 9.745%.
The figure for `Clc1ccc(-n2cc(CNC3CCc4ncnn4C3)cn2)cc1` (stereo not drawn) is -12.36%; for `Cc1nn(C)cc1CNC(=O)c1cn(CCC2CCCCN2)nn1` (stereo not drawn) it is 3.544%.
The figure for `O=C(NC1CC(=O)N(C2Cc3ccccc3C2)C1)c1ccoc1` (stereo not drawn) is -3.995%.
Regarding `CC(CCc1ccccc1)NC(=O)CNCCCN(C)C.O=C(O)C(=O)O` (stereo not drawn), the “Percent Effect” value was -3.27%.
The figure for `Cc1cnn(CCNCC(O)COc2ccc(Cl)cc2)c1` (stereo not drawn) is -10.6%; for `O=C(NC1CC1)N1CCOCC2(CCN(Cc3cccs3)C2)C1.O=C(O)C(F)(F)F` (stereo not drawn) it is 89.31%; for `Cl.Cl.O=C(NCc1cncc2c1CCN(C1CCOCC1)C2)c1ccco1` it is 116%.
On to `O=S(=O)(C1CC1)N1CC[C@]2(C[C@@H](OCC3CCOCC3)CO2)C1`, for which the “Percent Effect” value worked out at -13.41%.
The figure for `CCOC1CCCN(C(=O)c2ccccc2NCc2cccnc2)C1` (stereo not drawn) is 55.92%.
On to `CC(=O)N1CCC(c2noc(C3CCC(=O)N3)n2)CC1` (stereo not drawn), for which the “Percent Effect” value is given as 120.5%.
For `O=C(c1cccnc1)N1C[C@@H]2CC[C@H](C1)N(Cc1ccc(F)cc1Cl)C2`, the “Percent Effect” value amounted to -16.95%.
As for `COCCCC1(C(=O)O)CCCN(Cc2ccccc2C)C1` (stereo not drawn), the “Percent Effect” value was -5.241%.
The figure for `O=C(c1ccc(O)cc1)N1CCN(C(=O)c2ccc3c(c2)COC3)CC1` is -5.572%; for `CCC1CCCCN1S(=O)(=O)c1c(C)noc1C` (stereo not drawn) it is -6.559%.
